# Source: PubChem BioAssay AID504913 (The Scripps Research Institute Molecular Screening Center, 2011)
# This is one part of the list. Active and inactive are the calls of the source. Rule as the data show it: active = activation above about 18%; inactive = the rest.
# Experiment: activation of mu-delta opioid heterodimer signal – cell-based, luminescence, counter-screen for HTR5A agonist project (AID 504913)
# Conditions: U2OS counter-screen cells, complementation luminescence, 3 h; at 9.3 µM; stronger effect = higher value
row,SMILES,activation
1,Cc1c(C(=O)OCC(=O)N2CCCC2=O)oc2ccccc12,1.27% (inactive)
2,O=C(c1cccnc1)N(c1cc2sc(=O)oc2c2ccccc12)S(=O)(=O)c1ccccc1,4.54% (inactive)
3,COc1cccc(OCC(=O)Nc2ccccc2C(N)=O)c1,0.46% (inactive)
4,CCn1nc(C(=O)OCC(=O)N2c3ccccc3CC2C)c2ccccc2c1=O (centres undefined),1.02% (inactive)
5,CN(c1ccccc1)S(=O)(=O)c1cc(C(=O)N2CCN(c3ncccn3)CC2)ccc1Cl,-0.79% (inactive)
6,O=C(CC(O)(C(F)(F)F)C(F)(F)F)Nc1ccc(Cl)c(Cl)c1,-1.36% (inactive)
7,CCC(C)NC(=O)CCCc1ccccc1 (centres undefined),1.02% (inactive)
8,CC(=O)N1CCN(c2ccccc2NC(=S)NC(=O)c2cc3ccccc3o2)CC1,0.56% (inactive)
9,COc1ccc(S(=O)(=O)N2CCN(CC(=O)N3c4ccccc4CC3C)CC2)cc1OC (centres undefined),4.47% (inactive)
10,COc1cccc(/C=N/NC(=O)c2[nH]nc3c2CCc2ccccc2-3)c1O,-4.02% (inactive)
11,O=C(CC1Nc2ccccc2NC1=O)Nc1ccccc1 (centres undefined),2.23% (inactive)
12,c1ccc(-n2nc3ccccc3n2)cc1,2.66% (inactive)
13,Cc1ccc(C(=O)N/C(=C/c2ccco2)C(=O)NCCc2c[nH]c3ccccc23)cc1C,0.35% (inactive)
14,c1cc(-c2nn[nH]n2)ccc1CN1CCCCC1,0.2% (inactive)
15,COc1cc2c(-c3ccc4c(c3)OCO4)c(-c3ccsc3)oc(=O)c2cc1OC,-2.61% (inactive)
16,COc1ccc2[nH]cc(CCN3C(=O)c4ccc(C(=O)O)cc4C3=O)c2c1,1.66% (inactive)
17,CCOC(=O)c1cnc2sccn2c1=O,1.07% (inactive)
18,CC(=O)c1c(C)[nH]c(C(=O)OCC(=O)Nc2c(C)cccc2C)c1C,1.59% (inactive)
19,Cc1ccc(CCC(=O)Nc2ncc(Cc3cc(Cl)ccc3Cl)s2)o1,32.2% (active)
20,CNc1nnc(-c2ccco2)s1,4.29% (inactive)
21,CC(C)OC(=O)c1c(NC(=O)c2ccco2)sc2c1CCCC2,4.46% (inactive)
22,C/C(=N\NC(=O)CNc1cccc2ccccc12)c1ccc(Br)s1,-1.65% (inactive)
23,CC1(C)C2CCC1(CS(=O)(=O)NCCc1c[nH]c3ccccc13)C(=O)C2 (centres undefined),0.82% (inactive)
24,CN1c2ccc(C=O)c3c(C=O)ccc(c23)N(C)C1(C)C,107% (active)
